32 compounds from PubChem BioAssay (NCATS) can be followed below.

Several values for one entry are separate records, joined by “and”; a condition that tells them apart may be missing. Identical values can stand only once. Results filed as inconclusive are left out. Values without a mark were called inactive. Activity calls are given as the source filed them. Calls come from the whole dose curve; as a rule, active = well fitted curve in the direction sought with a large enough effect; inconclusive = small, poorly fitted or top-dose-only effect, or another doubt; inactive = no such curve, though single readings can be large; an effect the other way counts as inactive or inconclusive.
Potency is the fitted concentration of half-maximal effect.

A short description of the first test: Quantitative highthroughput screen to assess conditional lethalithy of SEM cells grown in RPMI1640 with dialyzed fetal bovine serum (RPMI+ds) (AID 1963884).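 For viability: 100% = DMSO control wells and 0% = empty wells without cells.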 Note: nearly all actives have a fitted effect of over 35% in size. Conditions: SEM B-ALL cells, RPMI+dialyzed FBS, CellTiter-Glo viability, 48 h; series mostly up to 45.8 µM. In short, it runs like this: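 Each medium arm—HPLM with 10% dialyzed FBS, or RPMI1640 with 5 mM glucose and 10% untreated or dialyzed FBS—was screened against an 11-point, 3-fold compound titration for 48 h at 37 °C, with CellTiter-Glo luminescence as endpoint.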
For the compound `O=c1n(CCCN2CCN(c3cccc(Cl)c3)CC2)nc2ccccn12`, the Potency entry is “inactive”.
In the case of `CC(C)OC(=O)C(C(=O)OC(C)C)=C1SC=CS1`, the Potency entry is “inactive”.
For `Cc1cc(CS(=O)(=O)c2ccccc2)cc(OCc2ccc(CN3CCC[C@H]3CO)cc2)c1`, the Potency is 0.526 µM (active).
Take `COc1ccc(Nc2nccc(NCCO)n2)cc1`: the Potency result was “inactive”.
In the case of `C[C@H]1Oc2cc(cnc2N)-c2c(nn(C)c2C#N)CN(C)C(=O)c2ccc(F)cc21`, the Potency entry is “inactive”.
Consider `NC(=O)N1c2ccccc2CC(=O)c2ccccc21`, for which the Potency entry is “inactive”.
For the compound `Cc1cncc2cccc(S(=O)(=O)N3CCCN(C(=O)CN)C[C@@H]3C)c12`, the Potency was 4.18 µM (active).
On to `COC1=C(OC)C(=O)C(CC=C(C)CCC=C(C)CCC=C(C)CCC=C(C)CCC=C(C)CCC=C(C)CCC=C(C)CCC=C(C)CCC=C(C)CCC=C(C)C)=C(C)C1=O`, for which the Potency entry was “inactive”.
Turning to `Clc1cccc(-n2nnnc2NCc2ccccc2Oc2ccccn2)c1Cl`, the Potency entry is “inactive”.
As to `C1=CCOCc2cc(ccc2OCCN2CCCC2)Nc2nccc(n2)-c2cccc(c2)OCC1`, the Potency is 4.18 µM (active).
Same read-out and setting: the figure for `CC(=O)OCC(=O)[C@@]1(O)[C@H](C)C[C@H]2[C@@H]3C=C(C)C4=Cc5c(cnn5-c5ccccc5)C[C@]4(C)[C@@H]3[C@@H](O)C[C@@]21C` is 0.0148 µM (active).
Same read-out and setting: the entry for `CNC1[C@H](O)C(O[C@@H]2C(O)C(O[C@H]3O[C@H]([C@@H](C)NC)CC[C@H]3N)[C@@H](N)C[C@H]2N)OC[C@]1(C)O` (stereo partly specified) is “inactive”; for `COc1ccc(CC2=NN3C([C@@H](CCc4ccccc4)[C@@H](C)O)=NC(C)C3C(=O)N2)cc1OC` (stereo partly specified) it is “inactive”.
On the same count and under the same terms, the figure for `COCCOc1ccc2c(c1)ncn2-c1ccc2cccc(N3CCC(N)CC3)c2n1` is 0.0264 µM (active); for `CCOC(=O)O[C@]1(C(=O)OCCl)CC[C@@H]2[C@H]3CCC4=CC(=O)C=C[C@]4(C)[C@@H]3[C@@H](O)C[C@@]21C` it is “inactive”; for `NC1CCC(Nc2nc(Nc3ccc(C(=O)N4CCCCC4)cc3)c3ncn(-c4cccc(F)c4)c3n2)CC1` (stereo unspecified) it is “inactive”.
Consider `CC=CC1=C(C(=O)O)N2C(=O)[C@H](NC(=O)[C@H](N)c3ccc(O)cc3)[C@@H]2SC1`, for which the Potency entry was “inactive”.
For the compound `COc1ccc2nc(S(=O)Cc3ncc(C)c(OC)c3C)[nH]c2c1` (stereo unspecified), the Potency result is “inactive”.
Consider `CC1(C)[C@H](O[C@H]2O[C@H](C(=O)O)[C@@H](O)[C@H](O)[C@H]2O[C@@H]2O[C@H](C(=O)O)[C@@H](O)[C@H](O)[C@H]2O)CC[C@@]2(C)[C@H]1CC[C@]1(C)[C@H]2C(=O)C=C2[C@H]3C[C@@](C)(C(=O)O)CC[C@]3(C)CC[C@]21C`, for which the Potency result was “inactive”.
For `CCOc1cc2ncc(C#N)c(Nc3ccc(F)c(Cl)c3)c2cc1NC(=O)C=CCN(C)C`, the Potency was 0.743 µM (active).
Same read-out and setting: the entry for `O=C1C(CCC(O)c2ccc(F)cc2)C(c2ccc(O)cc2)N1c1ccc(F)cc1` (stereo unspecified) is “inactive”.
Take `CS(=O)(=O)c1ccc(C(=O)Nc2ccc(Cl)c(-c3ccccn3)c2)c(Cl)c1`: the Potency entry was “inactive”.
Same read-out and setting: the entry for `Nc1ccc(S(=O)(=O)Nc2ccnn2-c2ccccc2)cc1` is “inactive”.
On the same count and under the same terms, to `COc1ccc(CCC(=O)Nc2nc3ccc(Cl)cc3s2)cc1OC` belongs “inactive”; to `COc1cc(NC(=O)c2ccc(-c3ccc(Cl)cc3)o2)cc(OC)c1`, “inactive”; to `CC(C)c1ccc(Cn2ccc3c4c(N)nc(NC5CC5)nc4ccc32)cc1`, 3.72 µM (active).

The nature of the next test: Cellular viability qHTS for adrenocortical cancer (ACC) cell line SW-13 (AID 1963989).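 For activity (max response): cells grown in serum-free medium with ITS supplement; % is set by controls: 0 for no effect and ±100 for the full control effect.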 Note: nearly all actives have a fitted effect of over 65% in size. As to conditions: SW-13 ACC cells viability, CellTiter-Glo, 48 h; activity (max response): hits give low values. In short, it runs like this:
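Viability was read as CellTiter-Glo luminescence after 48 h compound treatment (up to 46 uM final) of SW-13 cells grown serum-free; titration curves were fit with a four-parameter logistic model to give IC50 and efficacy.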
A general note: Quantitative high-throughput screening tests each substance at several concentrations.
In the case of `O=c1n(CCCN2CCN(c3cccc(Cl)c3)CC2)nc2ccccn12`, the activity (max response) was -1.77%.
Turning to `CC(C)OC(=O)C(C(=O)OC(C)C)=C1SC=CS1`, the activity (max response) was -12.3% and 0.529%.
Still for that read-out and setting: to `CNC(=O)c1cc(COc2nnc(Nc3ccc(Cl)cc3)c3ccoc23)ccn1` belongs -21.4%; to `COc1ccc(Nc2nccc(NCCO)n2)cc1`, 5.92%; to `C[C@H]1Oc2cc(cnc2N)-c2c(nn(C)c2C#N)CN(C)C(=O)c2ccc(F)cc21`, -27%.
Still for that read-out and setting: to `NC(=O)N1c2ccccc2CC(=O)c2ccccc21` belongs 10.8%; to `Cc1cncc2cccc(S(=O)(=O)N3CCCN(C(=O)CN)C[C@@H]3C)c12`, -18.3%; to `COC(=O)C1=C(C)NC(C)=C(C(=O)OC(C)C)C1c1cccc2nonc12` (stereo unspecified), 6.25%.
Turning to `CCCCC(=O)O[C@]1(C(=O)CO)[C@@H](C)C[C@H]2[C@@H]3CCC4=CC(=O)C=C[C@]4(C)[C@@]3(F)[C@@H](O)C[C@@]21C`, the activity (max response) is -3.35% and -9.39%.
Consider `CC(=O)OCC(=O)[C@@]1(O)[C@H](C)C[C@H]2[C@@H]3C=C(C)C4=Cc5c(cnn5-c5ccccc5)C[C@]4(C)[C@@H]3[C@@H](O)C[C@@]21C`, for which the activity (max response) was 3.11%.
The same measure, in the same setting: to `COc1ccc(CC2=NN3C([C@@H](CCc4ccccc4)[C@@H](C)O)=NC(C)C3C(=O)N2)cc1OC` (stereo partly specified) belongs 3.98%.
In the case of `COCCOc1ccc2c(c1)ncn2-c1ccc2cccc(N3CCC(N)CC3)c2n1`, the Potency was 25.1 µM (active).
With `COc1ccc2nc(S(=O)Cc3ncc(C)c(OC)c3C)[nH]c2c1` (stereo unspecified), the activity (max response) is -12.3%.
The same measure, in the same setting: the figure for `CS(=O)(=O)c1ccc(C(=O)Nc2ccc(Cl)c(-c3ccccn3)c2)c(Cl)c1` is -0.792%; for `CC1(C)O[C@@H]2C[C@H]3[C@@H]4CCC5=CC(=O)C=C[C@]5(C)[C@@H]4[C@@H](O)C[C@]3(C)[C@]2(C(=O)CO)O1` it is -5.21%.
For the compound `Nc1ccc(S(=O)(=O)Nc2ccnn2-c2ccccc2)cc1`, the activity (max response) was 3.92%.
As to `Clc1ccc2c(N3CCN(CCCN4CCN(c5ccnc6cc(Cl)ccc56)CC4)CC3)ccnc2c1`, the activity (max response) was -23.4%.
Turning to `COc1ccc(CCC(=O)Nc2nc3ccc(Cl)cc3s2)cc1OC`, the activity (max response) was -11.7%.
As to `O=C1c2ccccc2-c2n[nH]c3cccc1c23`, the activity (max response) is -13.1%.
`CC(C)c1ccc(Cn2ccc3c4c(N)nc(NC5CC5)nc4ccc32)cc1`: the Potency was 0.398 µM (active).
